Pf growth 48h = Primary qHTS for delayed death inhibitors of the malarial parasite plastid, 48 hour incubation; P. falciparum luciferase growth in erythrocytes, 48 h; Potency, µM (titrated, usually from 28.7 µM), without a hit: at the top dose activity change, negative = inhibition, most hits filed as inhibitors; actives 5.9% (n = 310,000); further: potency means the concentration at half of the fitted maximal effect; on the % scale 0 is the no-effect control and ±100 the full control effect
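Here the parasites carry a stable luciferase gene and grow inside erythrocytes in Albumax-based RPMI medium with compound for one erythrocytic cycle. Activity is scored as loss of luminescent signal.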
AMA1-RON2 inh = qHTS for Inhibitors of AMA1-RON; Towards Development of Antimalarial Drug Lead: Primary Screen. Plasmodium falciparum AMA1 (3D7) - RON2 peptide interaction. AlphaScreen AMA1-biotinylated RON2 peptide binding. Potency, µM (titrated, usually from 58.2 µM), without a hit: at the highest dose activity change, negative = inhibition, actives largely listed as inhibitors. actives 0.2% (n = 360,000);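 further: potency means the concentration at half of the fitted maximal effect; 0% = vehicle wells and -100% = peptide control; nearly all actives have a fitted effect of over 45% in size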
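AMA1 (3D7) with his tag at 25 nM final met compounds first, then biotinylated RON2 peptide at 25 nM; detection used donor plus acceptor beads, 10 µg/mL apiece, read by AlphaScreen after 30 min at room temperature.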
Shiga toxin inh = A qHTS for Small Molecule Inhibitors of Shiga Toxin; inhibition, % at 38.7 µM; AID 2315, 2010; actives 9.2% (n = 290,000); Vero cells, Shiga toxin protein synthesis inhibition reporter; in the data active means inhibition mostly above about 28%, no sharp cut-off; inactive means mostly below about 43%; further: 0% is about no effect
CHX counter = Cycloheximide Counterscreen for Small Molecule Inhibitors of Shiga Toxin. cell reporter, cycloheximide protein synthesis inhibition counterscreen. max response, %. actives 12% (n = 300,000). AID 2314, 2010; in the data active means max response mostly above about 13%, no sharp cut-off; inactive means mostly below about 14%; further: read at 38.3 µM for the half of the compounds with a filed dose; 0% is about no effect
SARS PLpro yeast = qHTS of Yeast-based Assay for SARS-CoV PLP. S. cerevisiae expressing SARS-CoV PLpro, growth rescue. Potency, µM (doses to about 32.9 µM), for inactives: top-dose activity, positive = growth rescue, most hits filed as activators. actives 0.19% (n = 330,000); calls by dose curve; further: potency means the concentration at half of the fitted maximal effect; 0% is about no effect; nearly all actives have a fitted effect of over 55% in size
Pf growth 96h = Primary qHTS for delayed death inhibitors of the malarial parasite plastid, 96 hour incubation; P. falciparum luciferase reporter growth, 96 h; Potency, µM (doses to about 28.7 µM), inactives show at the top dose activity change, negative = inhibition, hits mostly inhibitors; actives 6.9% (n = 320,000); further: potency means the concentration at half of the fitted maximal effect; on the % scale 0 is the no-effect control and ±100 the full control effect
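Two parasite generations (96 h, 37 C, 5% CO2) of compound exposure in infected erythrocytes (0.05% parasitemia, 2% hematocrit). Luciferase-reporter P. falciparum; decreased luminescence indicates inhibited growth, aimed at apicoplast-acting delayed death.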
An asterisk follows results filed as active; i = inactive; u = inconclusive; x = not tested or not shown; + = active, no number; [ ] = another dose, or the depositor's remark. Sampled rows, rich in hits. Any-hit rate of the full collection: about 19%. Unless noted, the call rests on the fitted dose curve; in most records, active means well fitted curve in the direction sought with a large enough effect; inconclusive means small, poorly fitted or top-dose-only effect, or another doubt; inactive means no such curve, though single readings can be large; an effect the other way counts as inactive or inconclusive.

SMILES	Pf growth 48h	AMA1-RON2 inh	Shiga toxin inh	CHX counter	SARS PLpro yeast	Pf growth 96h
Cc1ccc(CCC(=O)Nc2ccccc2F)s1	90.0%	14.3%	92.6*	32.4*	-1.6%	7.5%
O=C(CSCc1ccc(Br)cc1)N1CCOCC1	17.6%	-1.7%	64.0*	31.3*	2.9%	19.7%
Cc1ccc(S(=O)(=O)N(C)C)cc1NC(=O)Cn1c(CN2CCOCC2)nc2ccccc2c1=O	14.7µM*	-0.5%	-2.2	16.5	3.0%	-20.0%
CCN1C(=O)S/C(=C/c2ccsc2)C1=O	31.5%	-15.5%	76.9	26.3	8.3%	x
NNC(=O)c1ccc(Cn2cc(Br)c(N)n2)cc1	46.7%	u	18.0	11.8*	-2.3%	0.0%
CCc1nnc(NC(=O)c2ccc(S(=O)(=O)N(CC)Cc3ccccc3)cc2)o1	35.4%	43.7%	-55.4	-2.2	u	106.2%
CCOC1=C2[C@@H](CN(S(=O)(=O)c3ccc(C)cc3)[C@H]2c2cccs2)[C@H]2C(=O)N(c3ccccc3)C(=O)[C@H]2C1	x	4.4%	x	x	x	x
COc1cccc(/C=C/C(=O)OCC(=O)Nc2nnc(-c3ccccc3)o2)c1	25.6%	42.2%	x	x	2.1%	u
COc1ccc(/C=C2\SC(=Nc3ccccc3OC)NC2=O)cc1	0.329µM*	14.1%	68.5	20.4*	-16.1%	34.3%
CCc1cccc(OCC(=O)Nc2cc(Cl)ccc2-n2cncn2)c1	13.1µM*	14.4%	x	x	-11.1%	u
Cc1ccccc1OCC(=O)OCC(=O)NCC1CCCO1 (centres undefined)	12.7%	-6.0%	-5.4	-6.0	0.8%	-16.0%
Cc1ccc(NC(=O)c2ccc(-c3nn(C)c(=O)c4ccccc34)cc2)c(C)c1	x	-8.1%	-12.7	-2.7	-7.9%	6.57µM*
COc1cccc(-c2nnn(CC(C)=O)n2)c1	i	-19.1%	+	53.2*	-0.3%	u
COc1ccc(CNc2nc3ccccc3n2C(C)C)c(O)c1	11.7µM*	-11.5%	x	1.3	-0.9%	u
CN(Cc1ccc(Cl)cc1)C(=O)CCl	u	-7.8%	3.5	2.2	-16.0%	u
CC(C)c1ccc(C(O)Cc2nc3ccccc3n2C)cc1 (centres undefined)	u	-14.1%	127.2*	60.4*	4.9%	u
Cc1cc(C)c(OCC(=O)OCC(=O)NCc2ccco2)c(C)c1	x	-4.8%	x	x	x	x
Nc1cc(Cl)ccc1C(=O)OCC(=O)N1CCOCC1	35.0%	11.3%	25.2	21.2*	-1.3%	28.9%
C=CCc1cc(Cl)ccc1OCCCNCCO	9.28µM*	18.4%	-6.9	-0.6	0.5%	65.8%
COc1ccc2oc(C(=O)Nc3ccc(C)cn3)c(C)c2c1	105.3%	-5.0%	x	x	-1.2%	89.4%
CC(C)CCNC(=O)C(c1ccco1)N(Cc1ccccc1)C(=O)c1snc(C(N)=O)c1N (centres undefined)	u	8.7%	44.3	2.2	1.4%	x
COc1cc(/C=N/Nc2nc3c(c(=O)n(C)c(=O)n3C)n2Cc2ccccc2)ccc1OC(=O)c1ccco1	10.4µM*	12.7%	-3.9	-6.7	4.4%	9.28µM*
COc1ccccc1OCCNC(=O)Cc1ccc(Cl)c(Cl)c1	u	-3.4%	11.3	10.2	-5.9%	u
c1ccc(NCc2nc3ccccc3n2CCOc2ccccc2)cc1	-18.4%	2.9%	+	15.7*	-55.7%	u
O=C(CSc1ccc(-c2ccco2)nn1)NCc1ccc(Cl)cc1	5.2%	29.5%	24.9	-0.4	-7.6%	u
SMILES	Pf growth 48h	AMA1-RON2 inh	Shiga toxin inh	CHX counter	SARS PLpro yeast	Pf growth 96h
COC(=O)c1nc2n(n1)C(c1cc(OC)ccc1OC)C(C(=O)OC1CCCCC1)=C(C)N2 (centres undefined)	-2.5%	0.6%	-7.5	-2.6	-4.0%	u
CN(C)S(=O)(=O)N1CCCC(C(=O)c2ccc(C(F)(F)F)cc2)C1 (centres undefined)	-7.0%	-5.8%	-7.5	-2.2	0.9%	0.828µM*
CC1CCCCN1N=Nc1nc2c([nH]1)c(=O)n(C)c(=O)n2C (centres undefined)	x	50.6%	x	x	x	x
COc1cc(OC)c2c(-c3ccccc3)cc(=O)oc2c1C(CC(=O)N1CCCC1)c1ccc2c(c1)OCO2 (centres undefined)	9.28µM*	-17.1%	34.4	25.4	-3.6%	u
Oc1ccc(Cl)cc1-c1cc(-c2cccc(Br)c2)n[nH]1	2.94µM*	72.6%	79.1*	42.3*	-22.1%	x
COc1ccc(Cl)cc1-c1noc([C@@H]2O[C@H](CO)[C@@H](O)[C@H]2O)n1	x	-0.6%	x	x	x	x
O=C(Cc1ccc(F)cc1)NC1CCCCCC1	15.1%	1.9%	39.2	4.6	-5.4%	0.0%
O=C(CSc1nnc(Nc2ccccc2)s1)NCc1ccco1	-17.1%	15.4%	0.6	2.5	1.7%	u
CNC(=S)NC1(C)CCS(=O)(=O)C1 (centres undefined)	7.1%	-23.8%	-14.6	-1.7	1.2%	17.0%
CN(C)CCCNC(=S)N1CCn2c(nc3ccccc32)C1	-10.6%	-1.4%	-14.1	-3.5	-11.7%	u
O=C1NCC(Nc2ccc(Br)cc2)C(=O)N1 (centres undefined)	x	-0.6%	x	x	x	x
COc1cccc(CNC(=S)Nc2cc(C)ccc2C)c1	u	-2.1%	20.0	2.5	0.5%	-7.1%[5.75 µM]
Cn1c(=O)[nH]c(=O)c2c1nc(N)n2Cc1ccccc1	-8.9%	-6.1%	-4.8	2.5	-1.9%	23.0%
Cc1ccc(-c2cc3c(n2-c2ccc(C(=O)O)cc2)CCCC3=O)cc1	4.3%	-9.1%	64.0*	19.1*	4.6%	-1.4%
O=C(COC(=O)c1ccncc1)c1ccc(Br)cc1	0.0%	-3.6%	36.3	-2.8	0.8%	21.8%
CSc1cccc(NC(=O)C(C)NS(=O)(=O)c2ccc(F)cc2)c1 (centres undefined)	x	0.2%	-13.8	-1.5	-2.4%	u
CC(C)=CC(=O)Nc1ccc2c(c1)OCO2	205.4%	-0.9%	67.6*	25.2*	x	x
COc1ccc(/C=N/NC(=O)COc2ccccc2-c2ccccc2)cc1	u	-4.7%	-5.7	-2.7	-4.1%	u
N#Cc1nc(-c2ccccc2)oc1N1CCCCC1	2.8%	-17.2%	-4.2	11.7	1.9%	u
O=C(Nc1nc2ccc(S(=O)(=O)N3CCCC3)cc2s1)c1ccccn1	u	88.5%	60.4*	38.0*	-1.6%	90.8%
CCCn1c(SCC(=O)N(CC)c2c(N)n(Cc3ccccc3)c(=O)[nH]c2=O)nnc1-c1ccncc1	x	9.7%[11.6 µM]	x	x	x	x
CCOC(=O)C1(C)CCN1C(=O)c1cc2ccccc2s1 (centres undefined)	x	-9.2%	x	x	x	x
